Assay outcomes deposited in PubChem by National Center for Advancing Translational Sciences (NCATS).
Pf growth 96h: inhibits malaria parasite growth, 96 h | P. falciparum luciferase reporter growth, 96 h | Potency, µM (doses to about 28.7 µM), most hits filed as inhibitors | actives 6.9% (n = 320,000) | AID 504834; active means well fitted inhibition curve with a large enough effect; inconclusive means small, poorly fitted or top-dose-only effect, or another doubt; inactive means no such curve, though single readings can be large or run the other way
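P. falciparum expressing integrated firefly luciferase grown in erythrocytes (2% hematocrit, 0.05% parasitemia final) with compounds for 96 hours at 37 C, 5% CO2. Growth inhibition read as loss of luminescence after adding luciferase detection reagent.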
Pf growth 48h: inhibits P. falciparum growth in the first generation, 48 h; P. falciparum luciferase growth in erythrocytes, 48 h; Potency, µM (series often up to 28.7 µM), actives largely listed as inhibitors; actives 5.9% (n = 310,000); AID 504832; active means well fitted inhibition curve with a large enough effect; inconclusive means small, poorly fitted or top-dose-only effect, or another doubt; inactive means no such curve, though single readings can be large or run the other way
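Growth was read as firefly luciferase luminescence after a 48 h, 37 C, 5% CO2 exposure of compounds to reporter-bearing P. falciparum cultures (0.1% parasitemia, 2% hematocrit final) in Albumax-supplemented RPMI 1640.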
NS1 inh: inhibitors of influenza NS1 protein function; Potency, µM (titrated, usually from 46.1 µM); actives 0.4% (n = 270,000); further: actives are rising curves; nearly all actives have a fitted effect of over 50% in size
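Read-out: OD600 growth recovery of NS1-expressing budding yeast. Cells grown overnight at 30C in -URA glucose medium, washed, resuspended and diluted 1:100 in 2% galactose assay medium, pH 6.0. Same strain lacking NS1 served as positive control.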
Cycloheximide cs: counter-screen for Shiga toxin inhibitors: cycloheximide protein synthesis inhibition. cell reporter, cycloheximide protein synthesis inhibition counterscreen. max response, %. actives 12% (n = 300,000). AID 2314; in the data active means max response mostly above about 13%, no sharp cut-off; inactive means mostly below about 14%; further: read at 38.3 µM for the half of the compounds with a filed dose
Shiga inhibitor: inhibitors of Shiga toxin in Vero cells. Vero cells, Shiga toxin protein synthesis inhibition reporter. inhibition, % at 38.7 µM. actives 9.2% (n = 290,000). AID 2315; in the data active means inhibition mostly above about 28%, no sharp cut-off; inactive means mostly below about 43%
SARS PLpro yeast: SARS-CoV PLP inhibition in yeast; actives 0.19% (n = 330,000); S. cerevisiae expressing SARS-CoV PLpro, growth rescue; Potency, µM (series often up to 32.9 µM), most hits filed as activators; further: nearly all actives have a fitted effect of over 55% in size
Numbers stand for hits; [ ] = remark or other dose. Shown are actives, neighbours in structure and some others; about 21% of the full set was active somewhere. Unless noted, the call rests on the fitted dose curve.

What do the screens show for `CNC(=O)C(C)c1ncc(C(F)(F)F)cc1Cl` (configuration not stated)?
Pf growth 96h: inactive; Pf growth 48h: inactive; NS1 inh: inactive; Cycloheximide cs: inactive; Shiga inhibitor: inactive; SARS PLpro yeast: inactive

How did Cc1ccccc1C(=O)Nc1ccc(Br)c(C)n1 do in these assays?
Pf growth 96h: inconclusive; Pf growth 48h: inactive; NS1 inh: inactive; Cycloheximide cs: 49; Shiga inhibitor: 81; SARS PLpro yeast: inactive

How did CC1(C)CC(=O)C(N=Nc2ccc(-c3ccccc3)cc2)=C(O)C1 do in these assays?
Pf growth 96h: inactive; Pf growth 48h: inactive; Cycloheximide cs: inactive; Shiga inhibitor: inactive; SARS PLpro yeast: inactive

How did Cc1cc2c(c(=O)n1Cc1ccccc1)C1O[C@](c3ccsc3)(Cc3ccccc31)O2 do in these assays?
Pf growth 96h: inconclusive; Pf growth 48h: 1.2µM; NS1 inh: inactive; Cycloheximide cs: inactive; Shiga inhibitor: inactive; SARS PLpro yeast: inactive[6.58 µM]

What do the screens show for `COc1ccc(N(C(=O)c2snc(C(N)=O)c2N)C(C(=O)NC2CCCCC2)c2ccc(C)o2)c(OC)c1` (configuration not stated)?
Pf growth 96h: inactive; Pf growth 48h: 13µM; NS1 inh: inactive; Cycloheximide cs: inactive; Shiga inhibitor: inactive; SARS PLpro yeast: inactive

What do the screens show for `O=C(Nc1ccc2c(c1)OCO2)C1COc2ccccc2O1` (configuration not stated)?
Pf growth 96h: inactive; Pf growth 48h: inactive; NS1 inh: inactive; Cycloheximide cs: 36; Shiga inhibitor: 107; SARS PLpro yeast: inactive

What do the screens show for `O=C(O)c1cccc(NC2=C(N3CCOCC3)C(=O)c3ccccc3C2=O)c1`?
Pf growth 96h: inactive; Pf growth 48h: inactive; NS1 inh: inactive; Cycloheximide cs: inactive; Shiga inhibitor: inactive; SARS PLpro yeast: inactive

What do the screens show for `Cc1ccccc1Nc1nc(N)nc(-c2oc3ccccc3c2C)n1`?
Pf growth 96h: inactive; Pf growth 48h: inactive; NS1 inh: inactive; Cycloheximide cs: 64; Shiga inhibitor: 122; SARS PLpro yeast: inactive

Results for Brc1ccc(OCCN2CCOCC2)cc1 ?
Pf growth 96h: inconclusive; Pf growth 48h: inactive; NS1 inh: inactive; Cycloheximide cs: inactive; Shiga inhibitor: 23.0; SARS PLpro yeast: inactive

Results for CCN(CC(=O)Nc1ccc(S(=O)(=O)N2CCCC2)cc1)Cc1ccccc1 ?
Pf growth 96h: inconclusive; Pf growth 48h: 13µM; SARS PLpro yeast: inactive

Results for Cc1ccc(C2=NS(=O)(=O)N(C)C(C(=O)N3CCOCC3)=C2)cc1 ?
Pf growth 96h: inconclusive; Pf growth 48h: inactive; NS1 inh: inactive; Cycloheximide cs: inactive; Shiga inhibitor: inactive; SARS PLpro yeast: inactive

What do the screens show for `Cc1noc(C)c1C(=O)OC(C)C(=O)Nc1ccc(S(=O)(=O)NC(C)C)cc1` (configuration not stated)?
Pf growth 96h: inactive; Pf growth 48h: inactive; NS1 inh: inactive; Cycloheximide cs: inactive; Shiga inhibitor: inactive; SARS PLpro yeast: inactive

Results for Cc1c(C(=O)N2CCN(S(C)(=O)=O)CC2)oc2ccccc12 ?
Pf growth 96h: inconclusive; Pf growth 48h: inactive; NS1 inh: inactive; Cycloheximide cs: 9.2; Shiga inhibitor: inactive; SARS PLpro yeast: inactive

What do the screens show for `O=C(COC(=O)c1ccc(Cl)nc1)NC1CCCc2ccccc21` (configuration not stated)?
SARS PLpro yeast: inactive

How did O=C(NCCSc1ccccc1)c1ccc(CN2CCOCC2)cc1 do in these assays?
Pf growth 96h: inactive; Pf growth 48h: inactive; NS1 inh: inactive; Cycloheximide cs: 36; Shiga inhibitor: 62; SARS PLpro yeast: inactive

How did NC(=O)c1ccccc1NS(=O)(=O)c1ccccc1 do in these assays?
Pf growth 48h: inactive; NS1 inh: inactive; Cycloheximide cs: inactive; Shiga inhibitor: inactive; SARS PLpro yeast: inactive

Results for CC(=O)c1cccc(NC(=S)NC(=O)c2cccc(C)c2)c1 ?
Pf growth 96h: inactive; Pf growth 48h: inactive; NS1 inh: inactive; Cycloheximide cs: 40; Shiga inhibitor: 83; SARS PLpro yeast: inactive

What do the screens show for `NC(=O)CC(NC(=O)Cc1cccc2ccccc12)c1ccc(N2CCc3ccccc3C2)c([N+](=O)[O-])c1` (configuration not stated)?
Pf growth 96h: inconclusive; Pf growth 48h: inconclusive; NS1 inh: inactive; Cycloheximide cs: inactive; Shiga inhibitor: inactive; SARS PLpro yeast: inactive

How did CCc1cc2c(=O)n(CC(C)C)cnc2s1 do in these assays?
Pf growth 96h: inactive; Pf growth 48h: inactive; NS1 inh: inactive; Cycloheximide cs: 48.3; Shiga inhibitor: 62.8; SARS PLpro yeast: inactive

Results for CCS(=O)(=O)N1Cc2ccccc2CC1C(=O)Nc1nnc(C2CC2)s1 (configuration not stated) ?
Pf growth 96h: inactive; Pf growth 48h: inconclusive; Cycloheximide cs: inactive; Shiga inhibitor: inactive; SARS PLpro yeast: inactive

What do the screens show for `COC(=O)N/N=C\c1cccc(OC(=O)c2cccs2)c1`?
Pf growth 96h: inactive; Pf growth 48h: inactive; Cycloheximide cs: inactive; Shiga inhibitor: inactive; SARS PLpro yeast: inactive

What do the screens show for `O=C(N/C(=C/c1ccccc1)C(=O)N1CCCCC1)c1ccccc1`?
Pf growth 96h: inactive; Pf growth 48h: inactive; NS1 inh: inactive; Cycloheximide cs: 96.4; Shiga inhibitor: 51.0; SARS PLpro yeast: inactive

How did Fc1ccc(CNC2CCN(Cc3ccccc3)CC2)cc1 do in these assays?
Pf growth 96h: 1.2µM; Pf growth 48h: 9.3µM; NS1 inh: inactive; Cycloheximide cs: inactive; Shiga inhibitor: inactive; SARS PLpro yeast: inactive

How did Cc1cc(C(=O)CN2C(=O)C(=O)N(C3CCCC3)C2=O)c(C)n1-c1ccc(F)cc1 do in these assays?
Pf growth 96h: inactive; Pf growth 48h: inconclusive; Cycloheximide cs: inactive; Shiga inhibitor: inactive; SARS PLpro yeast: inactive

Results for CCc1ccc(N2CC(C(=O)N3CCN(c4ccccn4)CC3)CC2=O)cc1 (configuration not stated) ?
Pf growth 96h: inactive; Pf growth 48h: inactive; SARS PLpro yeast: inactive

What do the screens show for `Cc1cccc(NC(=S)NNC(=O)c2nn(C)cc2Cl)c1`?
Pf growth 96h: inactive; Pf growth 48h: inactive; NS1 inh: inactive; Cycloheximide cs: 25; Shiga inhibitor: inactive; SARS PLpro yeast: inactive

How did O=c1ccc(-c2ccc(S(=O)(=O)NCC3CCN(Cc4cccc(F)c4)CC3)s2)n[nH]1 do in these assays?
Pf growth 96h: inconclusive; Pf growth 48h: 5.2µM; NS1 inh: inactive; Cycloheximide cs: inactive; Shiga inhibitor: inactive; SARS PLpro yeast: inactive

Results for CCCOc1ccc(OCCSc2ncccn2)cc1 ?
Pf growth 96h: inactive; Pf growth 48h: inactive; NS1 inh: inactive; Cycloheximide cs: 44; Shiga inhibitor: 81; SARS PLpro yeast: inactive

What do the screens show for `CC(C)(C)OC(=O)N1CCC[C@H]1c1nnc(SCc2c(Cl)cccc2Cl)o1`?
Pf growth 96h: inconclusive; Pf growth 48h: 9.3µM; NS1 inh: inactive; Cycloheximide cs: inactive; Shiga inhibitor: inactive; SARS PLpro yeast: inactive

Results for O=c1c2ccccc2oc2cc(NCCCN3CCOCC3)ccc12 ?
Pf growth 96h: inactive; Pf growth 48h: inactive; NS1 inh: inactive; Cycloheximide cs: 40.1; Shiga inhibitor: 34.9; SARS PLpro yeast: inactive
